# Source: PubChem BioAssay
# Lassa entry inh = inhibitors of Lassa virus binding or cell entry; Lassa virus pseudotype entry inhibition, cell reporter; 300,000 tested, 1.2% active; Potency, µM (doses to about 37.9 µM), without a hit: top-dose activity change, negative = inhibition, most hits filed as inhibitors; calls by dose curve; tested in HEK293 cells; further: potency means the concentration at half of the fitted maximal effect; nearly all actives have a fitted effect of over 50% in size
# HCV inhibitor = blocks hepatitis C virus. AID 651820. Huh7.5.1 HCVcc-Cre infection, luciferase reporter, 44 h. 340,000 tested, 3.4% active. Potency, µM (titrated, usually from 41.8 µM), for inactives: top-dose activity change, negative = inhibition, most hits filed as inhibitors; further: potency means the concentration at half of the fitted maximal effect
#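 Luciferase read-out (15 sec integration) after a 15 min room-temperature substrate step quantifies HCVcc-Cre infection. Cells, 1,000 per well, had compound added 4 h post-plating, then virus at ~0.5 moi, and were cultured 44 h.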
# HCMV antiviral = human cytomegalovirus inhibition. HFF cells, HCMV-luciferase reporter, 72 h; active compounds read low. activity change, negative = inhibition, % at 57.5 µM. 410,000 tested, 4.5% active; in the data active means activity change below about -60%; inconclusive means no clear call, values can overlap the other calls; inactive means above about -39%
#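 Steps: HFFs plated, 16 h 37C; compounds added; HCMV-luciferase added to MOI 1 PFU/cell; 72 h 37C; OneGlo reagent, 5 min room temperature; luminescence read, normalized to controls.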
# Marburg entry inh = Marburg virus entry inhibition; Marburg virus pseudotyped entry inhibition, cell reporter; 300,000 tested, 1.8% active; Potency, µM (highest dose often 37.8 µM), without a hit: at the top dose activity change, negative = inhibition, usual class: inhibitors; calls by dose curve; tested in HEK293 cells; further: potency means the concentration at half of the fitted maximal effect
# Pf growth 48h = P. falciparum growth inhibition at 48 hours (one generation) | P. falciparum luciferase growth in erythrocytes, 48 h | 310,000 tested, 5.9% active | Potency, µM (highest dose often 28.7 µM), for the others: top-dose activity change, negative = inhibition, usual class: inhibitors; further: potency means the concentration at half of the fitted maximal effect
#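 Luminescence readout; reporter = integrated firefly luciferase in P. falciparum. RBC culture at 2% hematocrit, 0.1% parasitemia final, 37 C/5% CO2; decreased signal taken as growth inhibition.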
# Pf growth 96h = P. falciparum growth inhibition at 96 hours. P. falciparum luciferase reporter growth, 96 h. Potency, µM (series often up to 28.7 µM), inactives show at the top dose activity change, negative = inhibition, actives largely listed as inhibitors. 320,000 tested, 6.9% active. AID 504834; further: potency means the concentration at half of the fitted maximal effect
#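 Compounds incubated with erythrocytes infected by luciferase-expressing P. falciparum (2% hematocrit, 0.05% parasitemia final) for 96 hours, 37 C in 5% CO2. Growth inhibition scored as decreased luciferase luminescence.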
# * marks the source's active call; other numbers are inactive results; ? = inconclusive; · = not tested or not shown; [ ] = another dose, or the depositor's remark. This is a sample that favours compounds with a hit; in the whole collection about 14% have one here. Unless noted, the call rests on the fitted dose curve; in most records, active means well fitted inhibition curve with a large enough effect; inconclusive means small, poorly fitted or top-dose-only effect, or another doubt; inactive means no such curve, though single readings can be large or run the other way. On the % scale 0 is the no-effect control and ±100 the full control effect.
SMILES,Lassa entry inh,HCV inhibitor,HCMV antiviral,Marburg entry inh,Pf growth 48h,Pf growth 96h
CCCNC(=O)c1cc(Cl)c(NC(=O)C2=C(C)OCCS2)cc1OC,·,?,-35,·,?,1%
CCNC(=O)C1(C)CCN1CCS(=O)(=O)c1ccc(C)cc1 (configuration not stated),·,·,-102*,·,·,·
CCn1c(C)c(C(C)=O)c(N2CCCCC2)nc1=S,18%,0%,-28,?,0%,12µM*
COc1ccc(NC(=O)CN2c3cccc4cccc(c34)S2(=O)=O)c(OC)c1,-15%,?,6,-14%,?,·
Cc1ccc(O)c(C(=O)c2cnc3c(c2)CN(C)C(=O)N3)c1,-18%,?,-4,?,?,·
COc1ccc(OC)c(NC(=O)c2ccc(OCC(=O)N3CCOCC3)c(OC)c2)c1,-1%,-11%,19,12%[46.1 µM],21%,2%
Cc1c(C)c2c(OCC(=O)N[C@@H](C)C(=O)O)cc3c(c2oc1=O)CCC(C)(C)O3,-4%,3%,15,8%,-7%,-12%
O=C(NCc1cccnc1)/C(=C/c1ccco1)NC(=O)c1ccccc1,9%,-4%,-3,?,28%,12µM*
CCCCOC(=O)CSC1=C(C#N)C(c2cccnc2)C(C(=O)OCC)=C(c2ccccc2)N1 (configuration not stated),?,-12%,?,?,?,?
C[C@H](CO)N1C[C@H](C)[C@@H](CN(C)C(=O)OCc2ccccc2)OCc2cn(nn2)CCCC1=O,·,·,-6,·,·,·
O=[N+]([O-])c1ccc(S(=O)(=O)CC2CSc3nc4ccccc4n32)cc1 (configuration not stated),?,?,-79*,?,1%,19%
O=C(CCN1C(=O)/C(=C\c2ccccc2)SC1=S)NNC(=O)c1cccnc1,?,14%,-62*,?,14%,-47%
O=c1oc2ccccc2cc1-c1csc(Cc2nc(-c3ccc(Cl)cc3)cs2)n1,?,?,-96*,?,18%,-5%
NC(=S)NN=Cc1nccc2c(C(F)(F)F)cccc12,·,·,-74*,·,·,·
COc1ccc(CCN2CCC(Nc3nc4ccccc4n3Cc3ccc(F)cc3)CC2)cc1,?,16µM*,·,4.1µM*,0.52µM*,0.74µM*
COc1cc(OC)cc(N(C(=O)c2ccco2)C(C(=O)NC2CCCC2)c2ccc(N(C)C)cc2)c1 (configuration not stated),-27%,-25%,-22,-25%,12µM*,?
Cc1ccc(C)c(N(CC(=O)NC2CCCC2)S(=O)(=O)c2ccccc2)c1,-7%,-3%,-1,?,-17%,13µM*
O=C(CCNC(=O)c1ccccc1Cl)Nc1cc(S(=O)(=O)N2CCOCC2)ccc1N1CCCC1,3%,?,-29,-1%,-14%,-4%
C/C(=N\Nc1cc(N2CCOCC2)nc(C)n1)c1ccc(F)cc1,?,?,60,2.8µM*,-17%,?
Cc1cc(OCCCC(=O)NCCc2nnc3ccccn23)ccc1Cl,·,2%,-1,·,·,·
CCN(CC)c1nn2c(=O)c(C(=O)NCc3ccc(F)cc3)cnc2s1,0%[46.1 µM],·,10,·,·,·
COc1ccc(OC/C(O)=C(\C#N)c2nc3ccccc3[nH]2)cc1,22%,0%,-9,10%,5%,21%
CCCc1nc2oc3cc(OC)ccc3c(=O)c2c(=O)n1Cc1ccco1,-9%,-2%,-20,12%,9.3µM*,15%
COc1ccc2c(c1)/C(=C/c1cnc[nH]1)C(=O)N2,?,?,-97*,?,?,5.2µM*
CCCn1c(N)c(N(CCOC)C(=O)CCC2CCCCC2)c(=O)[nH]c1=O,?,10%,-9,?,-17%,11%
SMILES,Lassa entry inh,HCV inhibitor,HCMV antiviral,Marburg entry inh,Pf growth 48h,Pf growth 96h
CCN(C(=O)CSc1nnc(-c2ccccc2Cl)n1N)c1c(N)n(Cc2ccccc2)c(=O)[nH]c1=O,·,11%,-9,·,·,·
OC(c1ccccc1)c1nc(-c2cc(F)cc(F)c2)cs1 (configuration not stated),·,·,3,·,·,·
O=C(CSc1ccc2c(c1)OCCO2)N1CCN(c2ccccc2O)CC1,?,?,-13,-30%,?,7.4µM*
Cc1ccc(S(=O)(=O)Nc2cccc(C(=O)N3CCN(c4ccccc4O)CC3)c2)cc1F,-7%,-2%,1,0%[46.1 µM],1.5µM*,?
Brc1ccc(OCc2ccccc2)c(CNCc2ccncc2)c1,?,10µM*,-29,-23%,9.3µM*,0.41µM*
O=C(CCNC(=O)c1ccc([N+](=O)[O-])cc1)Nc1ccccc1N1CCCC1,2%,-2%,?,-10%,-5%,?
COc1ccc(OC)c(S(=O)(=O)Nc2ccc(Oc3ccccc3)cc2)c1,-2%,?,-64*,-23%,-3%,0%
COc1ccc(OC(C)C(=O)NCc2nc(-c3cccc(C)c3)no2)cc1 (configuration not stated),?,·,-11,0%[46.1 µM],·,·
Cc1nc(-c2ccccc2)cc(N2CCCC2)n1,5%,8.9µM*,5,-10%,11%,10%
COCC(=O)n1nc(-c2ccc(Cl)cc2)nc1NCc1ccc(F)cc1,0%,?,40,?,·,2.9µM*
CC(C)n1c(SCC(=O)Nc2ccccc2)nc2c1c(=O)n(C)c(=O)n2C,-2%,?,-28,?,12µM*,?
CC1CCN(S(=O)(=O)c2ccc3nc(NCc4ccccc4)ccc3c2)CC1,?,·,-32,·,·,·
Cc1ccc(-c2nc3ncccc3o2)cc1NC(=O)c1ccc(-c2ccc(Cl)cc2)o1,8%[46.1 µM],·,-6,?,·,·
O=C(Cn1cc(S(=O)(=O)N2CCCC2)c(S(=O)(=O)N2CCCC2)c1)Nc1ccccc1,5%[46.1 µM],·,-3,·,·,·
COC(=O)C1=C(C(=O)OC)[C@@H]2N(C)c3ccccc3[C@@]23CCC(=O)N(Cc2cc(OC)c(OC)c(OC)c2)C3=N1,·,·,·,-12%[14.2 µM],·,·
